Cdc42 wt: human Cdc42 wildtype GTP binding change, either direction. GST-Cdc42 beads, Bodipy-GTP binding, flow cytometry; actives lie on both sides. percent activity (GTP binding), % at 10 µM. 0.2% of 190,000 active. AID 761;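 active = percent activity GTP binding at least 20 points away from the 100% baseline, either down as inhibitor or up as activator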;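 note: median bead fluorescence of bound Bodipy-FL-GTP at 100 nM; 0% = excess unlabeled GTP control and 100% = no compound control; below 100% means less GTP binding so inhibitor and above means activator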
Target sequence (P60953 whole entry, looked up): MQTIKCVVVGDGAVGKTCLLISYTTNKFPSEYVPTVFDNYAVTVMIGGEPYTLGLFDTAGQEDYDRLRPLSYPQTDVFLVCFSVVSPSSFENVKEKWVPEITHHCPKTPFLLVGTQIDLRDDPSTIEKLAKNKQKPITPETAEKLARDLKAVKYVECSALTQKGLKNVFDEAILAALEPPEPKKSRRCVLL
HRas wt GTP: modulators of GTP binding to human HRas wildtype; P01112; GST-Ras wt beads, Bodipy-FL-GTP binding, flow cytometry; actives lie on both sides; 0.14% of 190,000 active; AID 759; GTP binding activity, % at 10 µM;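 active = GTP binding activity at least 20% away from the 100% baseline, either lowered as inhibitor or raised as activator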;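 note: 0% = unlabeled GTP competition control and 100% = no-compound control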
Target sequence (P01112 whole entry, looked up): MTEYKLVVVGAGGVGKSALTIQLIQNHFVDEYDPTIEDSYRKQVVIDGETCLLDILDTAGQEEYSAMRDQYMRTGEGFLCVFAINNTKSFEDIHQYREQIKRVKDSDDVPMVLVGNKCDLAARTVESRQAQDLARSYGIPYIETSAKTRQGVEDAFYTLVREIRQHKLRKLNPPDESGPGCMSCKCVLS
Rac1 mut GTP: modulators of GTP binding to human Rac1 activated mutant; GST-Rac1 activated beads, fluorescent GTP binding, flow cytometry; actives lie on both sides; 100% means binding = to untreated wells; AID 764; 0.11% of 190,000 active; percent activity (GTP binding), % at 10 µM; P63000;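 active = GTP binding at least 20 percentage points away from the 100% baseline, in either direction, so actives lie on both sides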
Rab2A wt mod: changes GTP binding to wildtype dog Rab2A, up or down; GST-Rab2 wt beads, Bodipy-GTP binding, flow cytometry; GTP binding activity, % at 10 µM; 0.19% of 190,000 active;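 active = GTP binding activity at least 20 points away from 100%, either lowered or raised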;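 note: 0% = beads with excess unlabeled GTP and 100% = no-compound control corrected for plate trend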
Rac1 wt GTP bind: human Rac1 wildtype GTP binding, inhibitors and activators. 0.27% of 190,000 active. AID 757. GST-Rac1 beads, fluorescent GTP binding, flow cytometry; actives lie on both sides; 0 = cold GTP competed, 100 = untreated. GTP binding activity (% of control), % at 10 µM;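 active = GTP binding activity at least 20 points away from the 100% control level, either lower or higher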
Rab7 wt GTP bind: dog Rab7 wildtype GTP binding, inhibitors and activators | GST-Rab7 beads, fluorescent GTP binding, flow cytometry; actives lie on both sides; untreated = 100%, excess cold GTP = 0% | GTP binding activity (percent of control), % at 10 µM | 0.055% of 190,000 active | AID 758;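 active = fluorescent GTP binding to Rab7 beads changed by at least 20 points from the 100% baseline, either direction, mostly lower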;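 note: median green fluorescence of bound Bodipy-FL-GTP per Rab7 bead population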
An asterisk follows results filed as active; ? = inconclusive; [ ] = dose if it differs, or a comment. Compounds with a hit are over-represented: about 0.38% of the library has one in this group of screens.

SMILES | Cdc42 wt | HRas wt GTP | Rac1 mut GTP | Rab2A wt mod | Rac1 wt GTP bind | Rab7 wt GTP bind
O=C(Cn1cnc2c(nnn2Cc2ccccc2F)c1=O)NCC1CCCO1 (stereo not given) | 118 | 109 | 104 | 126*[activator] | 120*[activator] | 109
COc1ccc(N/C=C/c2nc(SC)nnc2C)cc1 | 67* | 69* | 81 | 66* | 64* | 90
COc1ccc([N+](=O)[O-])cc1NC(=O)Cc1ccc(Cl)cc1 | 98 | 101 | 101 | 99 | 100 | 98
COc1ccc(/C=N/NC(=O)c2cccc([N+](=O)[O-])c2)cc1OC | 95 | 98 | 94 | 99 | 99 | 109
COCCNC(=S)Nc1cc(OC)c(OC)cc1C#N | 60* | 67* | 80 | 59* | 57* | 86
Cc1nn(CCc2nn[nH]n2)c2nc(-c3ccc(C4CCCCC4)cc3)cc(C(F)(F)F)c12 | 77* | 82 | 78* | 81 | 79* | 84
CC(C)CCn1c(CN2CCN(Cc3ccccc3)CC2)nc2c1c(=O)n(C)c(=O)n2C | 156*[activator] | 116 | 120*[activator] | 123*[activator] | 159*[activator] | 105
CCn1cc(C(=O)OCC(=O)c2cc(C)n(-c3cccc(C(F)(F)F)c3)c2C)c(=O)c2ccc(C)nc21 | 79* | 80 | 74* | 72* | 70* | 83
OC(CN1CCN(Cc2ccc3c(c2)OCO3)CC1)c1c[nH]c2ccccc12 (stereo not given) | 116 | 107 | 105 | 107 | 122*[activator] | 94
CCNC(=O)c1cc2c(=O)n3cccc(C)c3nc2n(CCc2ccccc2)c1=N | 71* | 71* | 82 | 72* | 81 | 87
Cc1cccc(NC(=O)CSc2nc3c([nH]c4ccccc43)c(=O)n2C)c1 | 99 | 103 | 97 | 101 | 104 | 115
Cc1ccc(S(=O)(=O)c2cc3c(=O)n4ccccc4nc3n(Cc3ccco3)c2=N)cc1C | 108 | 107 | 103 | 103 | 109 | 103
COc1ccc(CC2(CO)CCN(S(=O)(=O)c3c(C)nn(C)c3Cl)CC2)cc1 | 98 | 96 | 95 | 96 | 99 | 96
CCn1cc(C=C2C(=O)c3ccccc3C2=O)c2ccccc21 | 78* | 77* | 81 | 81 | 74* | 83
COc1ccccc1OCCn1cc(C#N)c2ccccc21 | 103 | 100 | 97 | 103 | 107 | 97
N#C/C(=C/c1ccc(-c2cc(C(=O)O)cc(C(=O)O)c2)o1)c1nc2ccccc2s1 | 71* | 75* | 77* | 67* | 70* | 86
CCn1c2ccccc2c2nc3ccccc3nc21 | 98 | 101 | 98 | 100 | 101 | 102
CCOc1cc(/C=C(/C#N)c2nc3ccccc3[nH]2)ccc1OCc1ccc(C(=O)O)o1 | 77* | 76* | 86 | 74* | 85 | 92
COc1ccc(CCNc2nc(=S)[nH]c3cc(OC)c(OC)cc23)cc1OC | 49* | 48* | 67* | 47* | 71* | 74*
Cc1ccc(-n2c(SCC(N)=O)nnc2-c2cccnc2)c(C)c1 | 102 | 101 | 100 | 104 | 107 | 105
Fc1cccc(Nc2ncnc3[nH]ncc23)c1 | 88 | 87 | 91 | 88 | 79* | 104
CN(C)c1cccc2c(/C=N/O)ccc(N(C)C)c12 | 95 | 95 | 93 | 98 | 94 | 96
CS(=O)(=O)Nc1ccc(Br)cc1C(=O)c1ccccc1 | 69* | 99 | 99 | 97 | 103 | 102
CC(C)Cc1csc(NC(=O)c2ccc(Cl)cc2)c1C(=O)O | 94 | 91 | 90 | 89 | 92 | 95
Cc1nc2nc(SCC(=O)NCc3ccco3)nn2c(C)c1Cc1c(F)cccc1Cl | 95 | 97 | 96 | 97 | 95 | 96
SMILES | Cdc42 wt | HRas wt GTP | Rac1 mut GTP | Rab2A wt mod | Rac1 wt GTP bind | Rab7 wt GTP bind
CSc1nnc(C)c(/C=C/Nc2ccc(F)cc2)n1 | 93 | 94 | 94 | 94 | 89 | 94
Cc1cc(=O)[nH]c(SCC(=O)N2CCN(S(=O)(=O)c3ccccc3)C2)n1 | 92 | 95 | 96 | 103 | 100 | 105
CCOc1ccc(Cn2c3ccc(OC)cc3c3nc4ccccc4nc32)cc1 | 103 | 119 | 115 | 130*[activator] | 124*[activator] | ?
CCc1ccc(NC(=O)C(=O)NCc2ccccn2)cc1 | 98 | 96 | 97 | 98 | 97 | 97
CCC(CO)NCc1ccccc1OC(C)C (stereo not given) | 98 | 98 | 99 | 98 | 105 | 99
c1ccc2c(-c3cn4ccccc4n3)c[nH]c2c1 | 98 | 105 | 98 | 100 | 104 | 111
Clc1ccc(CN(Cc2ccc(Cl)cc2)c2nn[nH]n2)cc1 | 80 | 87 | 77* | 80 | 83 | 96
NC1=NC(=O)/C(=C\c2ccc(O)c([N+](=O)[O-])c2)S1 | 61* | 66* | 80 | 63* | 78* | 85
COc1cccc(/C=C/C(=O)Nc2ccccc2N2CCOCC2)c1 | 54* | 53* | 50* | 51* | 48* | 23*
COc1ccc(/C=N/NC(=O)c2ccncc2)cc1Cn1nc([N+](=O)[O-])c(Br)c1C | 65* | 74* | 83 | 68* | 76* | 97
CCCCN(C)C(=S)Nc1ccc(Oc2ccccc2)cc1 | 97 | 100 | 100 | 103 | 104 | 103
COc1ccc(CC2(CO)CCN(S(=O)(=O)c3sccc3C)CC2)cc1 | 63* | 61* | 57* | 66* | 58* | 66*
COc1cc(NC(=O)COC(=O)/C=C/c2ccc(Cl)cc2Cl)cc(OC)c1 | 99 | 98 | 98 | 96 | 96 | 96
N#CC(C#N)=C(Nc1ccc(F)cc1)SCc1cccc(Br)c1 | 127*[activator] | 101 | 104 | 109 | 134*[activator] | 101
COc1cc(/C=N/NC(=O)CCN2CCN(c3ccccc3)CC2)cc(OC)c1OC | 87 | 86 | 90 | 80 | 79* | 94
COc1cccc(Nc2c(F)c(F)c(F)c(F)c2C(=O)O)c1 | 123*[activator] | 113 | 116 | 113 | 131*[activator] | 113
Cc1cc([N+](=O)[O-])nn1CCCC(=O)NC1CCCCC1 | 99 | 101 | 95 | 100 | 103 | 107
O=C(Nc1ccccc1C(=O)O)/C(=C/c1ccc([N+](=O)[O-])cc1)NC(=O)c1ccc(Br)o1 | 86 | 91 | 90 | 89 | 91 | 94
O=C(N/N=C/c1ccc(Cl)cc1Cl)C(=O)NC1CC1 | 99 | 100 | 96 | 100 | 100 | 107
COC(CNC(=O)C1CCCN1C(=O)OCc1ccccc1)OC (stereo not given) | 119 | 115 | 117 | 116 | 121*[activator] | 115

Bioassay records: PubChem, NMMLSC
